Results reported in PubChem BioAssay (NCI).
Where “and” joins values, the source holds several entries; their conditions need not be identical. Equal entries are not always repeated. This is part of a sample that, as a whole, favours compounds with a hit. Of some 83,000 tested, about 20% had one in any assay.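 Treatment: one concentration, 48 hours, 96-well format. Scoring: percent growth, with anything below 10 considered active.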 Calls of active or inactive are those of the source.

Each molecule was assayed on CAKI-1 renal (assay: NCI-60 one-dose screen, 48 h (100 = growth as untreated, 0 = no growth, -100 = all killed)). Conditions: 10 µM unless noted.

SMILES | growth
CCCO/N=C/c1ccccn1 | 109% (inactive)
CN(C)CCN1C(=O)c2c(c3c4ccccc4n4c3c3c2c2ccccc2n3C2CC(O)C(O)C4(C)O2)C1=O (stereo unspecified) | 19.6% (inactive)
CCOC(=O)c1c(-c2ccc(C)cc2)c(C#N)c(=O)n(-c2cccc(C(F)(F)F)c2)c1N | 91.2% (inactive)
CCCCCCCCCCCCCCCC(=O)O[C@@H]1[C@@H](O)[C@@H](O)C([C@H](NC(=O)[C@@H]2C[C@@H](CCC)CN2C)[C@H](C)Cl)O[C@@H]1SC (stereo partly specified) | 96% (inactive)
CN(C)CCCn1c2c(c3ccc(N4CCNCC4)cc3c1=O)C(=O)c1ccccc1-2 | 5.62% (active)
CCOc1ccccc1NC(=O)c1cc2ccccc2cc1O | 45.7% (inactive)
COc1ccc(C/C(C)=C(/c2ccc(OCCN3CCCCCC3)cc2)c2ccc(OC(=O)c3ccccc3)cc2)cc1 | 104% (inactive)

Each molecule was assayed on A498 renal in the same assay as above. Conditions: 10 µM unless noted.

SMILES | growth
COc1ccc(C(=O)c2ccc(OC)c(OC)c2OC)cc1 | 4.87% (active) and -9.47% (active)
O=C1/C(=C/c2ccccc2)CN(C(=O)C(Cl)Cl)C/C1=C\c1ccccc1 | 4.17% (active)
C=C(C)[C@@H]1CC[C@]2(C(=O)O)CC[C@]3(C)[C@H](CC[C@@H]4[C@@]5(C)CCC(N)C(C)(C)[C@@H]5CC[C@]43C)[C@@H]12 (stereo partly specified) | 78.1% (inactive)
N#C/C(=C\c1ccc(Br)cc1)n1nnc2c(F)cccc21 | -21.9% (active)
COC1=CC(=O)C(OC)=C(O)C1=O | 106% (inactive)
CC(C)(C)c1cc(NC(=O)Nc2ccc(-c3cn4c(n3)sc3cc(OCCN5CCOCC5)ccc34)cc2)no1 | 8.16% (active) and 37.7% (inactive)
COc1cccc(C2C(C#N)=C(N)Oc3cc(OCCCCCC[P+](c4ccccc4)(c4ccccc4)c4ccccc4)ccc32)c1 (stereo unspecified) | -30% (active)
COc1ccc(-c2ccccc2)cc1-c1c(Nc2cc(Cl)cc(Cl)c2O)c(=O)c1=O | -17.6% (active)
Cc1ccc(S(=O)(=O)Nc2cc(Sc3ccccc3)c(O)c3ccccc23)cc1 | 70% (inactive)
COC(=O)c1[nH]nc(OC)c1C1(C(C#N)c2nc3ccccc3s2)CCCc2ccccc21 (stereo unspecified) | 109% (inactive)
COc1ccc(-c2cc(-c3cccc(Cl)c3)c(C#N)c(=O)[nH]2)c(OC)c1 | 68.2% (inactive)
Cc1nc(-n2[nH]c(=O)ccc2=O)sc1N=Nc1ccccc1 | 105% (inactive)
COc1ccc(-c2csc(NC(=O)CN3CCN(CCO)CC3)n2)cc1NS(=O)(=O)c1cccc2c(N(C)C)cccc12 | 102% (inactive)
COc1ccc(-c2[nH]c3ccccc3c2-c2ccc(OC)cc2)cc1 | 45% (inactive)
COc1ccc(/C=N\Nc2nc(SCC(C)C)nc(-c3ccc(OC)cc3)c2C#N)cc1 | -7.9% (active)
CN(C)C(=O)c1cc2cnc(Nc3ccc(-c4csc5c(=S)cc(N6CCOCC6)oc45)cc3)nc2n1C1CCCC1 | -38.2% (active)
O=C(Nc1ccc2ncsc2c1)c1csc(Nc2ccc3[nH]ncc3c2)n1 | 36.8% (inactive)
NS(=O)(=O)c1ccc(C(=O)N=Nc2c(O)[nH]c3c(F)cccc23)cc1 | 104% (inactive)
C/C=C(\C)C(=O)N[C@H]1CC[C@]2(C)C3CC[C@@]4(C)C(CC[C@@H]4C(C)N(C)C)C3CCC2[C@H]1OC(C)=O (stereo partly specified) | -32.9% (active)
CC(=O)N1N=C(c2ccc(Nc3nc(Nc4ccc(F)cc4)nc(Nc4ccc(Cl)cc4)n3)cc2)CC1c1ccc(N(C)C)cc1 (stereo unspecified) | 68.4% (inactive)
ON=C1CCCCCCCC1 | 102% (inactive) and 105% (inactive)
Cc1ccc(NC(=O)c2sc3nc(C)c(C(=O)c4ccccc4)cc3c2N)cc1 | 4.97% (active)
O=C(/C=C/c1ccc([N+](=O)[O-])cc1)c1ccccc1 | 103% (inactive)
COc1cc(CO)cc2cc3ccccc3nc12 | -22.1% (active)
O=C(Cc1ccc(F)cc1)c1ccccc1 | 99.8% (inactive)
COc1cc(-c2[nH]ncc2Nc2ccc(Cl)cc2)cc(OC)c1OC | 68.9% (inactive)
CC1(Cc2ccccc2)CC2=C(C(=O)O1)C(c1ccccc1)NC(=O)N2 (stereo unspecified) | 117% (inactive)
C=CCN1C=CC(=O)[C@H](O[Si](C)(C)C(C)(C)C)[C@@H]1/C=C/c1ccccc1 | -88.8% [100 µM] (active)
Cc1ccc(-c2nc3nc(-c4ccc(Cl)cc4)nc(N4CCCNCC4)c3o2)cc1 | 95.2% (inactive)
